# Measured values reported in PubChem BioAssay (EPA / NIEHS).
# Where “and” joins values, the source holds several entries; their conditions need not be identical. Identical values can stand only once. Inconclusive results are not listed. The source holds several records for some structures; these can differ, active in one and inactive in another. Calls of active or inactive are those of the source. How the source made its calls, unless noted: active means hit-call score of the fitted dose curve at least 0.9, where 1 is the maximum; inconclusive means response in the unintended direction; inactive means score below 0.9.
# Columns and labels:
# [1] = biological target: rat Glutamate, AMPA Site (AMPA), Gria1 (gene 50592) (UniProt P19490); assay: NVS_LGIC_rAMPA: NovaScreen (NVS) Ligand-Gated Ion Channel Assay for rat Glutamate, AMPA Site (AMPA) (AID 2283324)
# Sequence of rat Glutamate, AMPA Site (AMPA), Gria1 (gene 50592) (P19490 whole entry, looked up): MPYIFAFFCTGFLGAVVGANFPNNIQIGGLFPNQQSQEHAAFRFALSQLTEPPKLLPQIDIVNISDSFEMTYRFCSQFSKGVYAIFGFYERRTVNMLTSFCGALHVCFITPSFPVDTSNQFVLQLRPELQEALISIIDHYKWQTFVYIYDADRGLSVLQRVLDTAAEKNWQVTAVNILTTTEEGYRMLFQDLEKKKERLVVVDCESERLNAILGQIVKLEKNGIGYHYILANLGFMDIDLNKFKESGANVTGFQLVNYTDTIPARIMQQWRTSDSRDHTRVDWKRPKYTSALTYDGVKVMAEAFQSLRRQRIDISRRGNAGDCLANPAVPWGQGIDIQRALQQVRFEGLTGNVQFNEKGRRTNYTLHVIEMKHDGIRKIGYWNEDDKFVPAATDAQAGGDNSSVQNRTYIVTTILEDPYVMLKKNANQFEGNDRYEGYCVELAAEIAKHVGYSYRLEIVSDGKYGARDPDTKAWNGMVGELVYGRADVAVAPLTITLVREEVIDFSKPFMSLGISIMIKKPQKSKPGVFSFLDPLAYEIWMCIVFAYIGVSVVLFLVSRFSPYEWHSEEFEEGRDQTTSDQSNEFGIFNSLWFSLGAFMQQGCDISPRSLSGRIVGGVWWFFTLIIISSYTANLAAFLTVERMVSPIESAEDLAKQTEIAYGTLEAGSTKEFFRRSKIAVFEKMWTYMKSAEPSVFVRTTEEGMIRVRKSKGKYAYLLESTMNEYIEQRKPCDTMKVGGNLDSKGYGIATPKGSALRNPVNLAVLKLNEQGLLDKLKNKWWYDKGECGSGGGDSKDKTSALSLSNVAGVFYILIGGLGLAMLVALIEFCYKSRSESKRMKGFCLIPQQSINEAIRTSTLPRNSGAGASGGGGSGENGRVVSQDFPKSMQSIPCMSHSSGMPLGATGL
# Outline: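 Screening at 25 uM in duplicate preceded concentration series reaching 50 uM for qualifying compounds. Radioligand displacement on rat forebrain membranes, 1 h, filter-based scintillation readout; reduced binding relative to DMSO.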
# [2] = biological target: rat Glutamate, NMDA Agonist Site (GluNMDA), Grin1 (gene 24408) (UniProt P35439); assay: NVS_LGIC_rGluNMDA_Agonist: NovaScreen (NVS) Ligand-Gated Ion Channel Assay for rat Glutamate, NMDA Agonist Site (GluNMDA) (AID 2283327)
# Outline: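 Radioligand displacement at the agonist site on rat forebrain membrane preparations, read by filter scintillation after 1 h. Chemicals were first run at 25 uM in duplicate; those passing threshold were titrated to a 50 uM maximum.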
# [3] = NVS_IC_rCaDHPRCh_L: NovaScreen (NVS) Ion Channel Assay for rat Calcium Channel, Type L, Dihydropyridine Site (CaDHPRCh_L) (AID 2283320)
# Outline: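 Rat cortex membrane preparation; dihydropyridine-site radioligand displacement read 1 h post-dose by filtration and scintillation. Primary single-point screen 25 uM in duplicate, then concentration series to 50 uM maximum; DMSO as negative control.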
# [4] = biological target: Sodium channel protein type 1 subunit alpha (Rattus norvegicus) (UniProt P04774); assay: NVS_IC_rNaCh_site2: NovaScreen (NVS) Ion Channel Assay for rat Sodium Channel, Site 2 (NaCh) (AID 2283322);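 further: hit means loss of radioligand binding signal relative to DMSO so AC50 marks displacement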
# Outline: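 Initial duplicate single-point testing at 25 uM, followed by concentration-response runs for actives. Binding of radioligand to rat forebrain membranes quantified after 1 h via filter-based radiodetection.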
# [5] = biological target: human Androgen Receptor (AR), AR (gene 367) (UniProt P10275); assay: NVS_NR_hAR: NovaScreen (NVS) Nuclear Receptor Binding Assay for human Androgen Receptor (AR) (AID 2283332)
# Sequence of human Androgen Receptor (AR), AR (gene 367) (P10275 whole entry, looked up): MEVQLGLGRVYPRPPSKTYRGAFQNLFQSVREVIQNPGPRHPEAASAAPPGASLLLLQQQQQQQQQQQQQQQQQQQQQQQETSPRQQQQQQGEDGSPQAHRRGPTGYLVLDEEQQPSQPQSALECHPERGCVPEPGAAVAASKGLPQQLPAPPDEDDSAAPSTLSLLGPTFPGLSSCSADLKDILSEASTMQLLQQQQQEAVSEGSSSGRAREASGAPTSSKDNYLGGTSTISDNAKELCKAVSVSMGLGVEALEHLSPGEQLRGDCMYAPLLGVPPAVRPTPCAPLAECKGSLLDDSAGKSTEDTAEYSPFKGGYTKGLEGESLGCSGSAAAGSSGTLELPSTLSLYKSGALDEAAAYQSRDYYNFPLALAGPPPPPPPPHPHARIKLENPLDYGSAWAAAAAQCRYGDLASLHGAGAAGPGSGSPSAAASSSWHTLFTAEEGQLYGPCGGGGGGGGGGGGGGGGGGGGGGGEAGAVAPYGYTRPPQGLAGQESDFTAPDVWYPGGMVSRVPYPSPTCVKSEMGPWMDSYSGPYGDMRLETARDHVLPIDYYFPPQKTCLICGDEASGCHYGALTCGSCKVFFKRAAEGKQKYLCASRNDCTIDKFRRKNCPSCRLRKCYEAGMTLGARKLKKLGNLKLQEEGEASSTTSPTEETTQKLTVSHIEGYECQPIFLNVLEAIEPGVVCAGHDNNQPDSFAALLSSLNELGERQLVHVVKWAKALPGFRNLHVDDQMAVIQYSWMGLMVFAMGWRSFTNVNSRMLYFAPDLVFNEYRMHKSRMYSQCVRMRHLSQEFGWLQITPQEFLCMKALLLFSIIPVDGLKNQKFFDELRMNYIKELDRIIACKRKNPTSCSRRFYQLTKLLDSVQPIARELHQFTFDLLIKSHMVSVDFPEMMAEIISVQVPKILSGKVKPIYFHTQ
# Outline: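 Radioligand competitive binding, scintillation read-out, in cell-free extract from LnCAP, measured 20 h after dosing. Screened first in duplicate at 25 uM, then concentration series for actives; activity fitted against DMSO.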
# [6] = biological target: rat Peripheral-type Benzodiazepine Receptor (PBR), Tspo (gene 24230) (UniProt P16257); assay: NVS_MP_rPBR: NovaScreen (NVS) Membrane Protein Assay for rat Peripheral-type Benzodiazepine Receptor (PBR) (AID 2283335)
# Sequence of rat Peripheral-type Benzodiazepine Receptor (PBR), Tspo (gene 24230) (P16257 whole entry, looked up): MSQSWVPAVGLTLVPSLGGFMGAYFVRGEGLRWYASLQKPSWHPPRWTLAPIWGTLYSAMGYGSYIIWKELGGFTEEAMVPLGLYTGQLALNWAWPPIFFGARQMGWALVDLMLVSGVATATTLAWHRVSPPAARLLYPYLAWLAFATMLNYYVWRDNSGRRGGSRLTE
# Outline: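 Competitive displacement of specific radioligand from rat kidney membrane PBR, read by filtration and scintillation after 1 h. Compounds first tested at 25 uM in duplicate, then in concentration series; signal loss relative to DMSO.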
# [7] = biological target: human Constitutive Androstane Receptor (CAR), NR1I3 (gene 9970) (UniProt Q14994); assay: NVS_NR_hCAR_Antagonist: NovaScreen (NVS) Nuclear Receptor Binding Assay for human Constitutive Androstane Receptor Antagonism (CAR) (AID 2283344)
# Sequence of human Constitutive Androstane Receptor (CAR), NR1I3 (gene 9970) (Q14994 whole entry, looked up): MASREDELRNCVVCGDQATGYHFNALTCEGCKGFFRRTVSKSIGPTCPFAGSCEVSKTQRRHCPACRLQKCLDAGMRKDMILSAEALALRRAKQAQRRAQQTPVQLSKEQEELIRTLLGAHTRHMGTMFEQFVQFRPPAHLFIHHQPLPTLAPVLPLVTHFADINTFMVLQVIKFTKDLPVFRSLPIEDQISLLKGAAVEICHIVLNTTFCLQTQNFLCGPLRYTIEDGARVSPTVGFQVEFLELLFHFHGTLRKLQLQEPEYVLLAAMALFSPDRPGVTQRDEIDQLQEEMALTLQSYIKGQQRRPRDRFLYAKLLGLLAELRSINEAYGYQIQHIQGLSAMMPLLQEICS
# Outline: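 Single 25 uM duplicate primary screen, with concentration-series follow-up on actives. Cell-free binding format run in antagonist mode, TR-FRET signal taken 1 h post-dose; activity is signal loss relative to DMSO.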
# [8] = biological target: rat Thyrotropin Releasing Hormone Receptor (TRH), Trhr (gene 25570) (UniProt Q01717); assay: NVS_GPCR_rTRH: NovaScreen (NVS) G Protein-Coupled Receptor Assay for rat Thyrotropin Releasing Hormone Receptor (TRH) (AID 2283329);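 further: hit means lower bound tracer signal versus DMSO baseline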
# Sequence of rat Thyrotropin Releasing Hormone Receptor (TRH), Trhr (gene 25570) (Q01717 whole entry, looked up): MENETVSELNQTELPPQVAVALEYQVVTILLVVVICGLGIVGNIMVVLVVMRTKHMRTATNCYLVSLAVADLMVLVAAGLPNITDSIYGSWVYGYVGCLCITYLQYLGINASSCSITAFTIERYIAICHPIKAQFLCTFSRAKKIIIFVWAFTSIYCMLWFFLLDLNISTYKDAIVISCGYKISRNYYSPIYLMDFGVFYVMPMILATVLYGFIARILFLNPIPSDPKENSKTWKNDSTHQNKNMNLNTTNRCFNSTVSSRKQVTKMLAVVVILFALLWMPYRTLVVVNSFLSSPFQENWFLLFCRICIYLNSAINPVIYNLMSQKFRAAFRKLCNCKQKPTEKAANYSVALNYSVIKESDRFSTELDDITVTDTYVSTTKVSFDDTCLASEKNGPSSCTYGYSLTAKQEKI
# Outline: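 Test compounds are screened at 25 uM in duplicate against radioligand binding in rat forebrain membranes, with active pairs followed up over a concentration range. Detection uses filter-based radiodetection after a 4 h exposure.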
# [9] = biological target: bovine Gamma-Aminobutyric Acid Type A Receptor Agonist (GABAR Agonist), GABRA1 (gene 780973) (UniProt P08219); assay: NVS_LGIC_bGABAR_Agonist: NovaScreen (NVS) Ligand-Gated Ion Channel Assay for bovine Gamma-Aminobutyric Acid Type A Receptor Agonist (GABAR Agonist) (AID 2283338)
# Sequence of bovine Gamma-Aminobutyric Acid Type A Receptor Agonist (GABAR Agonist), GABRA1 (gene 780973) (P08219 whole entry, looked up): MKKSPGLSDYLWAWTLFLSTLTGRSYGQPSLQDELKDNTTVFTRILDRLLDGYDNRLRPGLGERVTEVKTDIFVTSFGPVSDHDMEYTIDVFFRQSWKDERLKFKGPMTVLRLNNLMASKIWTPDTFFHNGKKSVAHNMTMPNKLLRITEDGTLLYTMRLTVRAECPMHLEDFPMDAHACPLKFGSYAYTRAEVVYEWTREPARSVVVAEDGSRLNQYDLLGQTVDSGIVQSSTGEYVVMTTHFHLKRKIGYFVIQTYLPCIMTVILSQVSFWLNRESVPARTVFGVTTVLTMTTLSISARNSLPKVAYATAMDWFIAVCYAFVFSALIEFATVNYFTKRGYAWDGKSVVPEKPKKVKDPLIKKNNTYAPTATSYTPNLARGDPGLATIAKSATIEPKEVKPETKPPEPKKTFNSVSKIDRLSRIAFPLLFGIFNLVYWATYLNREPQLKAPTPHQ
# Outline: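 Radioligand binding to bovine cerebellar membranes in agonist format, read by filter-based scintillation counting after 1 h. Primary screen in duplicate at 25 uM, with actives followed in concentration series. Gain of signal versus DMSO.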
# [10] = biological target: Voltage-gated inwardly rectifying potassium channel KCNH2 (Homo sapiens) (UniProt Q12809); assay: NVS_IC_hKhERGCh: NovaScreen (NVS) Ion Channel Assay for human Potassium Channel ERG (KhERGCh) (AID 2283333)
# Outline: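 Membranes from CHO cells expressing human ERG; displacement of radioligand measured by filtration and scintillation after 0.75 h. Single-concentration duplicate screen at 25 uM, then concentration-response for actives; DMSO baseline.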
# [11] = NVS_IC_rCaBTZCHL: NovaScreen (NVS) Ion Channel Assay for Calcium Channel, Type L, Benzothiazepine Site (CaBTZCHL) (AID 2283337)
# Outline: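 Test chemicals were added to rat cortical membranes and incubated 1.5 h with a tritiated or iodinated radioligand for the benzothiazepine site. Bound ligand was separated by filtration and counted. Actives from the 25 uM duplicate screen were retested in concentration series.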
# [12] = test system: guinea pig Histamine Receptor (H2), gene 100729734; assay: NVS_GPCR_gH2: NovaScreen (NVS) G Protein-Coupled Receptor Assay for guinea pig Histamine Receptor (H2) (AID 2283342)
# Outline: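 Guinea pig striatal membrane preparation with specific radioligand; bound counts measured by filtration and scintillation 1 h post-dosing, DMSO as baseline. Chemicals passing a 25 uM duplicate screen were titrated to a 50 uM maximum.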
# [13] = biological target: human Serotonin, 5-Hydroxytryptamine Receptor 3 (5HT3), HTR3A (gene 3359) (UniProt P46098); assay: NVS_LGIC_h5HT3: NovaScreen (NVS) Ligand-Gated Ion Channel Assay for human Serotonin, 5-Hydroxytryptamine Receptor 3 (5HT3) (AID 2283325)
# Sequence of human Serotonin, 5-Hydroxytryptamine Receptor 3 (5HT3), HTR3A (gene 3359) (P46098 whole entry, looked up): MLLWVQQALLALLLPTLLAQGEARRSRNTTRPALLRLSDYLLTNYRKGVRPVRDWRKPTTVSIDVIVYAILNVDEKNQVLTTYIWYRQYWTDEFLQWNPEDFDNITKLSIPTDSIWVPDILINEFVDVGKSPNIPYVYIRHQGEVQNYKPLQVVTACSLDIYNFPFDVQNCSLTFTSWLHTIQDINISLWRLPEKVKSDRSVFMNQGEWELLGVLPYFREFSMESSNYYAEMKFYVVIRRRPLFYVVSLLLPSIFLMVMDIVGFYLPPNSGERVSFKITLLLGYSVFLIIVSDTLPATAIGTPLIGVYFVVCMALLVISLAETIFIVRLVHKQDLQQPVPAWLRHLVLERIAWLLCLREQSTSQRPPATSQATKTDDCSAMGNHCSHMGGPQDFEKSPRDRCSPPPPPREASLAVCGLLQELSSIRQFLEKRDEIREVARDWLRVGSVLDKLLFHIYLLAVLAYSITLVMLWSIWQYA
# Outline: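 Initially tested at 25 uM in duplicate, then up to 50 uM in concentration-response for actives, compounds competed with a radioligand for HEK293-derived human 5-HT3 receptor. Bound counts were measured by filtration and scintillation at 1 h; loss of signal versus DMSO.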
# [14] = biological target: rat Glycine Receptor, Strychnine-sensitive (GlyRStrySens), Glra1 (gene 25674) (UniProt P07727); assay: NVS_LGIC_rGlyRStrySens: NovaScreen (NVS) Ligand-Gated Ion Channel Assay for rat Glycine Receptor, Strychnine-sensitive (GlyRStrySens) (AID 2283341)
# Outline: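 Radioligand displacement on rat spinal cord membranes, 1 hr, filter scintillation read-out. Single-concentration duplicate screen at 25 uM; chemicals meeting threshold (e.g., 30% inhibition) rerun in concentration-response up to 50 uM. Loss of binding fitted versus DMSO.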
# [15] = biological target: Glutamate receptor ionotropic, kainate 1 (Rattus norvegicus) (UniProt P22756); assay: NVS_IC_rKAR: NovaScreen (NVS) Ion Channel Assay for rat Kainic Acid Receptors (KAR) (AID 2283334; active means hit-call score of the fitted dose curve at least 0.9, where 1 is the maximum; inactive means score below 0.9)
# Sequence of Glutamate receptor ionotropic, kainate 1 (Rattus norvegicus) (P22756 whole entry, looked up): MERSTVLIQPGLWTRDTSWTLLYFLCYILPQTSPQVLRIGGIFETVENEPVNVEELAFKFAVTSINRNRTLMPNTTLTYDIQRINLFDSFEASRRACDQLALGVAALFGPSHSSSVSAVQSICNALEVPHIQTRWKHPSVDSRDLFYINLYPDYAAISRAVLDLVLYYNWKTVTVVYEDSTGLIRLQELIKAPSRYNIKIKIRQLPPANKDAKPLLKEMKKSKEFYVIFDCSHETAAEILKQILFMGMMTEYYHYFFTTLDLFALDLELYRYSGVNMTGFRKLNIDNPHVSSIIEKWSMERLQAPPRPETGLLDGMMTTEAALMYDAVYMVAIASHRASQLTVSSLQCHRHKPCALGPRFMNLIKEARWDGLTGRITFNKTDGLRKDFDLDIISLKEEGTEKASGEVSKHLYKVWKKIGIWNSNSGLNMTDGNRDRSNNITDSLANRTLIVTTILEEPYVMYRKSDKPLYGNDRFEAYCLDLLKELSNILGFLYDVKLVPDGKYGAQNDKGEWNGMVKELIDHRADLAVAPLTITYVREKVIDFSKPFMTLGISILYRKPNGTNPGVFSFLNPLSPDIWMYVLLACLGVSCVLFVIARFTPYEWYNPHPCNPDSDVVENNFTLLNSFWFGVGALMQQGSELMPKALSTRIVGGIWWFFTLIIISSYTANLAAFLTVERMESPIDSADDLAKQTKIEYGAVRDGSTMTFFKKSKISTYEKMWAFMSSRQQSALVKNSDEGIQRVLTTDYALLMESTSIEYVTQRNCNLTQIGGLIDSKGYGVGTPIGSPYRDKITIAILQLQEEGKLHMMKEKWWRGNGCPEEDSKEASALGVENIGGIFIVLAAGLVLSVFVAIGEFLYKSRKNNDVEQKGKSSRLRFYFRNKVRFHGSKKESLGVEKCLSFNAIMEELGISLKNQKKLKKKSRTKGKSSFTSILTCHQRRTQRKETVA
# Outline: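 Rat forebrain membrane preparation incubated 1 h with radioligand and test chemical; bound signal read by filtration and scintillation. Single-concentration screen at 25 uM, then concentration series to 50 uM maximum.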
# [16] = biological target: bovine Gamma-Aminobutyric Acid Type A Receptor BDZ, alpha 5 site (GABARa5), GABRA5 (gene 523515) (UniProt Q08E50); assay: NVS_LGIC_bGABARa5: NovaScreen (NVS) Ligand-Gated Ion Channel Assay for bovine Gamma-Aminobutyric Acid Type A Receptor BDZ, alpha 5 site (GABARa5) (AID 2283323)
# Outline: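 Tested first in duplicate at a single 25 uM, with hits re-run in concentration series to a 50 uM maximum. Bovine hippocampal membranes; specific radioligand displacement measured by filter scintillation counting 1 hr post-dose.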
# [17] = test system: NCBI gene 100848466; assay: NVS_NR_bPR: NovaScreen (NVS) Nuclear Receptor Binding Assay for bovine Progextron Receptor (PR) (AID 2283343);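 further: actives lower bound radioligand signal below DMSO meaning displacement of the label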
# Outline: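 Competitive radioligand binding with membranes from bovine uterus, scintillation read-out at 18 h post-dose. Compounds first tested in duplicate at 25 uM, then actives in concentration series; loss-of-signal relative to DMSO.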
smiles,measurement,setting,value
Cc1cc(C)c(O)c(C)c1,outcome,[1],inactive
same,outcome,[2],inactive
Cc1oc(-c2ccccc2)nc1CCOc1ccc(C[C@H](Nc2ccccc2C(=O)c2ccccc2)C(=O)O)cc1,AC50,[3],25 µM (active)
same,AC50,[4],25 µM (active)
same,AC50,[5],1.92 µM (active)
same,AC50,[6],4.35 µM (active)
CC[C@H](c1ccc(O)cc1)[C@@H](CC)c1ccc(O)cc1,outcome,[4],inactive
same,AC50,[5],0.416 µM (active)
same,outcome,[5],inactive
same,AC50,[6],822 nM (active) and 258 nM (active)
same,AC50,[7],0.00229 µM (active)
CC(=O)CC(C)(C)O,outcome,[8],inactive
CCCCCCCCCCCCCCCS(=O)(=O)Oc1ccccc1,outcome,[9],inactive
CCCOc1sc(C(=O)N2CCC(c3cc(CN)ccc3F)CC2)c(C)c1Br,AC50,[3],14.7 µM (active)
same,AC50,[4],1.01 µM (active)
same,AC50,[10],7.87 µM (active)
same,outcome,[6],inactive
same,AC50,[11],3.64 µM (active)
same,AC50,[12],7.46 µM (active)
NC(=O)N(O)[C@@H]1C=C[C@H](Oc2cccc(Oc3ccc(F)cc3)c2)C1,outcome,[4],inactive
same,outcome,[1],inactive
same,outcome,[13],inactive
same,outcome,[14],inactive
same,outcome,[12],inactive
COC(=O)CCCCC(=O)OC,outcome,[1],inactive
same,outcome,[15],inactive
CCCOC(=O)c1ccc(O)cc1,AC50,[4],31.2 µM (active)
CCCCCCCC(=O)O,outcome,[16],inactive
same,outcome,[1],inactive
same,outcome,[13],inactive
same,outcome,[11],inactive
same,outcome,[7],inactive
COCC(C)OCC(C)O (stereo unspecified),outcome,[7],inactive
Nc1cccc2c(N)cccc12,AC50,[4],18.5 µM (active)
C[C@@H]1C[C@H]2[C@@H]3CCC4=CC(=O)C=C[C@]4(C)[C@@]3(F)[C@@H](O)C[C@]2(C)[C@@]1(O)C(=O)COP(=O)(O)O,outcome,[12],inactive
same,AC50,[17],10.5 µM (active)
CCCCCCCCCCCCCC[N+](C)(C)C,AC50,[4],8.44 µM (active)
CC#C[C@]1(O)CC[C@H]2[C@@H]3CCC4=CC(=O)CCC4=C3[C@@H](c3ccc(N(C)C)cc3)C[C@@]21C,AC50,[4],6.71 µM (active)
same,outcome,[12],inactive
same,AC50,[17],0.00874 µM (active)
CC[C@H](C)[C@@H](C(=O)O)n1sc2ccccc2c1=O,outcome,[1],inactive
same,outcome,[15],inactive
Oc1cc2ccccc2c2ccccc12,AC50,[5],19.2 µM (active)
same,AC50,[17],18 µM (active)
C#C[C@]1(O)CC[C@H]2[C@@H]3CCC4=CC(=O)CC[C@@H]4[C@H]3CC[C@@]21C,outcome,[8],inactive
same,AC50,[17],0.0183 µM (active)
